PostGolgi ctrl: growth inhibition of yeast control strain, primary screen, counter-screen for post-Golgi transport modulator project; efflux-deficient yeast background strain, growth absorbance A615, 16 h; inhibition, % at 10 µM; hit rate 5% among 98,000
CYP2C9 inhib: blockers of cytochrome P450 2C9 activity – biochemical, luminescence, ADME assay, primary screen | hit rate 20% among 96,000 | inhibition, % at 5 µM | AID 777, 2007 | P11712 | CYP2C9 Supersomes, luciferin-H conversion;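 active = blocking of liver enzyme CYP2C9 beyond about 50% at 5 µM, limit read from the data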
Target sequence (P11712 whole entry, looked up): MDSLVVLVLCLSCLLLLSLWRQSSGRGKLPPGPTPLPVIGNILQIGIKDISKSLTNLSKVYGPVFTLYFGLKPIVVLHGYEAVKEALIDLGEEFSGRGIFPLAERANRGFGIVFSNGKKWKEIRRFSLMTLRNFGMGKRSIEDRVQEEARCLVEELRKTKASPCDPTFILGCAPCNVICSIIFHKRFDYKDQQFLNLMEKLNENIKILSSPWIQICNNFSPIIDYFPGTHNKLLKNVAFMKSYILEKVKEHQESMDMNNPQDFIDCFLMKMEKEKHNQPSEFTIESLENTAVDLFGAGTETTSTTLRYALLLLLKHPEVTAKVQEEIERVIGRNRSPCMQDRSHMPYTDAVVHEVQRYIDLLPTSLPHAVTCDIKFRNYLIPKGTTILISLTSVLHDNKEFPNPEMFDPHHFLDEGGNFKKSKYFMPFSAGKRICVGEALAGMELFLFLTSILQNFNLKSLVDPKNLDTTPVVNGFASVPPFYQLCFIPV
CYP2C9 activ: human CYP2C9 activators, primary screen, biochemical, luminescence; recombinant CYP2C9, luciferin-H conversion; stronger effect = higher value; factor 1 = untreated enzyme, 0 = blocked; activation factor at 5 µM; hit rate 1.4% among 96,000;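 active = activation factor of 2 or more for CYP2C9 at a 5 µM dose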;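 also: 0 = sulfaphenazole-blocked wells and 1 = vehicle-only wells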
CYP2C19 inh: blockers of cytochrome P450 2C19 activity – biochemical, luminescence, ADME assay, primary screen; P33261; CYP2C19 Supersomes, luciferin-H EGE luminescence, 30 min; inhibition, % at 5 µM; hit rate 21% among 96,000;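 active = CYP2C19 inhibition above a set limit at 5 µM in the primary screen, cut at about 50% in these data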;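 also: plate controls were negative control wells for no effect and 2.5 mM tranylcypromine positive control for full effect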
PostGolgi yeast: phenotypic screen on post-Golgi transport, primary screen | post-Golgi transport phenotypic cell assay | inhibition, % at 10 µM | hit rate 0.9% among 98,000;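 also: yeast cells grown in 1536-well plates; yeast grown about 18 h at 30C before absorbance read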
CYP2C19 activ: human CYP2C19 activators, primary screen, biochemical, luminescence. Cytochrome P450 2C19 (Homo sapiens), P33261. recombinant CYP2C19, luciferin-H EGE luminescence; stronger effect = higher value; 0 = fully inhibited enzyme, 1 = untreated enzyme. activation factor at 5 µM. 96,000 tested, under 10 active. AID 1025, 2008;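 active = activation factor of at least 2 at 5 µM in the primary screen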;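 also: 0 = wells with 2.5 mM tranylcypromine and 1 = vehicle-only wells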
The depositor's hits bear a star. Compounds with a hit are over-represented: about 32% of the library has one in this group of screens. Rule as the data show it, unless noted: active = inhibition above about 30%; inactive = the rest.

SMILES | PostGolgi ctrl | CYP2C9 inhib | CYP2C9 activ | CYP2C19 inh | PostGolgi yeast | CYP2C19 activ
Cc1cc(C(=O)CSc2nnnn2-c2ccc(Cl)cc2)c(C)n1CC1CCCO1 (stereo unspecified) | 17.1 | 12.1 | 0.9 | 64.4* | 1.2 | 0.4
N#C/C(C(=O)c1ccccc1)=C1/SC=C(N)N1c1ccccc1 | 8.9 | 92.3* | 0.1 | 81.3* | -5.4 | 0.2
O=C(N1CCOCC1)N1CCN(S(=O)(=O)N2CCOCC2)CC1 | 3.4 | 6.1 | 0.9 | 0.2 | -1.9 | 1
COC(=O)c1ccccc1NC(=O)CSCC(=O)Nc1ccccc1OC | 2.0 | -42.1 | 1.4 | 47.1 | -1.8 | 0.5
CC1=C(C(=O)Nc2ccccc2C)C(c2cccnc2)n2nc(CCCO)nc2N1 (stereo unspecified) | 1.4 | 52.9* | 0.5 | -15.3 | -1.6 | 1.2
CC(Oc1ccccc1)C(=O)NCc1cccnc1 (stereo unspecified) | -0.8 | -1.4 | 1 | 15.6 | 3.5 | 0.8
Cc1ccc(C)c(-c2nc3ccc(N)cc3[nH]2)c1 | 9.6 | 16.8 | 0.8 | 47.2 | 1.2 | 0.5
COc1ccc(-n2nc3c(c2NC(=O)c2ccc(Br)cc2)CS(=O)C3)cc1 (stereo unspecified) | 9.0 | 25.2 | 0.7 | -7.1 | 2.0 | 1.1
COc1ccc(OC)c(-n2nnnc2SCC(=O)NCc2ccc3c(c2)OCO3)c1 | -3.6 | 60.1* | 0.4 | 81.2* | 13.5 | 0.2
O=C(CCn1cccc1)N1CCc2ccccc21 | 17.5 | -4.8 | 1 | 51.5* | 21.8 | 0.5
C/C(N)=C(/C#N)C(=O)CSc1ncnc2ccccc12 | 18.1 | 2.2 | 1 | 70.7* | 6.3 | 0.3
CCOC(=O)N1CCC(NC(=O)C2CCN(S(=O)(=O)c3cnc[nH]3)CC2)CC1 | 3.0 | -8.2 | 1.1 | 0.7 | 3.9 | 1
C1CCc2c(nnc3c2-c2nonc2CC3)C1 | -1.2 | 12.0 | 0.9 | 6.5 | -0.2 | 0.9
Cc1ccc(C)c(-c2cc(C(=O)Nc3sc(C)c(C)c3C(N)=O)c3ccccc3n2)c1 | 23.7 | 96.0* | 0 | 40.7 | 9.4 | 0.6
COc1ccc(S(=O)(=O)n2c(CCN3CCOCC3)nc3ccccc32)cc1 | 0.3 | -67.2 | 1.7 | 12.8 | 11.5 | 0.9
Cc1cccc(N2CCN(C(=O)c3ccc4ncsc4c3)CC2)c1C | 4.7 | 28.1 | 0.7 | 66.1* | -4.7 | 0.3
Cc1ccc(-n2c(SCC(=O)NC3CCCCC3)nc3c(c2=O)SCC3)cc1 | 12.7 | 8.4 | 0.9 | 24.1 | -2.9 | 0.8
CC(CN(C)Cc1ccccc1)OC(=O)c1ccc2c(c1)OCCO2 (stereo unspecified) | 1.3 | 30.0 | 0.7 | 29.7 | 3.5 | 0.7
O=C(CSc1nnc(-c2ccc(Cl)cc2Cl)n1C1CCCCC1)N1CCCC1 | 22.4 | 37.8 | 0.6 | 39.4 | -22.0 | 0.6
CCCC(c1nnnn1C(C)(C)CC)N(Cc1ccco1)Cc1cc2ccc(OC)cc2[nH]c1=O (stereo unspecified) | 9.5 | 40.6 | 0.6 | 29.1 | -3.8 | 0.7
O=c1[nH]c(=O)n(Cc2ccccc2)c2c1C(C(F)(F)F)(C(F)(F)F)N=C(c1ccco1)N2 | 2.6 | 46.1 | 0.5 | 16.3 | 14.9 | 0.8
O=c1c2ccccc2nc(-c2ccccc2)n1Cc1ccc(Cl)cc1 | 12.2 | 81.8* | 0.2 | 76.6* | -8.4 | 0.2
CCOc1cc(S(=O)(=O)Nc2cc(C)cc(C)c2)ccc1Cl | 39.0* | -96.9 | 2* | 98.3* | -13.8 | 0
N#CCc1c(C#N)c(N)nc(N2CCN(c3ccc(F)cc3)CC2)c1C#N | 46.6* | 36.7 | 0.6 | 10.9 | 17.1 | 0.9
O=C(OC(C(=O)NCC1CCCO1)c1ccccc1F)c1ccco1 (stereo unspecified) | 3.8 | 6.3 | 0.9 | 6.7 | 9.0 | 0.9
SMILES | PostGolgi ctrl | CYP2C9 inhib | CYP2C9 activ | CYP2C19 inh | PostGolgi yeast | CYP2C19 activ
COC(=O)CSc1nc(N)c(NC(=O)c2ccc(OC)c(OC)c2)c(=O)[nH]1 | 1.9 | -8.6 | 1.1 | 0.1 | -6.4 | 1
CCc1cc(C)cc(OCCNC(=O)c2ncn[nH]2)c1 | -0.9 | -65.5 | 1.7 | 48.9 | 2.1 | 0.5
Cc1cc(Cl)ccc1NC(=S)NCc1ccc(Cl)cc1 | -1.8 | 52.5* | 0.5 | 52.5* | 6.0 | 0.5
CCCn1nnc(NC(=O)c2cccc(OCc3ccccc3)c2)n1 | 10.7 | 60.9* | 0.4 | 47.1 | -6.1 | 0.5
CCN(C(=O)COC(=O)c1cnc(C)cn1)C1CCCCC1 | 5.6 | -9.5 | 1.1 | 9.2 | -1.9 | 0.9
CCC(=O)N1c2ccc(S(=O)(=O)N(CCO)Cc3ccccc3)cc2CC1C (stereo unspecified) | 3.0 | 56.2* | 0.4 | 51.9* | -1.4 | 0.5
Nc1nc(Cn2nnc(-c3ccccc3F)n2)nc(N2CCOCC2)n1 | 24.1 | -0.1 | 1 | 18.1 | 0.8 | 0.8
COc1ccc(N2CCN(CCCNC(=O)CC3Oc4ccc(C)cc4NC3=O)CC2)cc1 (stereo unspecified) | -1.6 | 77.3* | 0.2 | 12.8 | 6.6 | 0.9
COc1ccc2[nH]c(=O)c(CN(Cc3cccnc3)C(=O)Nc3ccccc3)cc2c1 | 93.8* | 88.3* | 0.1 | 87.8* | 104.6* | 0.1
CCn1c(SCc2nc(-c3ccccc3)no2)nc2ccccc21 | 21.7 | -2.0 | 1 | 88.2* | -8.9 | 0.1
Nc1cc(N)nc(SCCOc2ccccc2)n1 | 9.1 | -43.9 | 1.4 | 7.4 | -0.3 | 0.9
COc1cc(NC(=O)C2CC(=O)NC3=C2C(=O)CCC3)c(OC)cc1Cl (stereo unspecified) | 2.3 | 18.8 | 0.8 | 17.0 | 0.5 | 0.8
CCn1c(=O)n(CC)c2cc(S(=O)(=O)N3CCc4ccccc43)ccc21 | 24.6 | 94.6* | 0.1 | 96.3* | 7.8 | 0
COCCCNC(=O)C(=O)N/N=C/c1ccc(OCC(=O)Nc2cccc(Cl)c2C)c(OC)c1 | 0.7 | 2.7 | 1 | 8.9 | 7.0 | 0.9
O=C(CCn1ccc2ccccc21)NC1CCCc2ccccc21 (stereo unspecified) | 21.1 | 60.4* | 0.4 | 93.1* | -4.3 | 0.1
O=C(NCc1ccc(OC(F)(F)F)cc1)C12CN(Cc3ccccc3)CC1C(c1cccc([N+](=O)[O-])c1)=NO2 (stereo unspecified) | 6.0 | 57.1* | 0.4 | 76.5* | -7.8 | 0.2
CC(=O)Nc1cccc(NC(=O)CCn2c(=O)sc3ccccc32)c1 | -6.1 | 31.4 | 0.7 | 14.9 | -2.8 | 0.9
Cc1ccc(NC(=O)COn2nnc3ccc(S(=O)(=O)N(C)C)cc32)cc1F | 8.5 | 97.5* | 0 | 88.7* | -0.5 | 0.1
COC(=O)/C(C#N)=C1/SC=C(C)N1c1ccccc1 | 14.2 | -16.2 | 1.2 | 1.9 | -4.4 | 1
O=C(c1ccccc1)N1CCN(C(=O)c2ccc(OC(F)(F)F)cc2)CC1 | 0.5 | 13.3 | 0.9 | 3.3 | -1.4 | 1

Screens (PubChem)
